Chronic BCR inh: chronic active BCR signaling inhibition; ABC-DLBCL IkBa-CBG/CBR reporter, luminescence ratio, 4 h; Potency, µM (doses to about 46.1 µM), inactives show at the top dose activity change, negative = inhibition, most hits filed as inhibitors; hit rate 0.05% among 340,000; AID 493014; active means well fitted inhibition curve with a large enough effect in the signal ratio, with a control signal flat, not every such curve was filed as active; inconclusive means small, poorly fitted or top-dose-only effect, or effect the other way, or a change in a side signal; the % refers to the signal ratio;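 further: potency means the concentration at half of the fitted maximal effect; plate controls were basal doxycycline-induced cells for no effect and cells given 10 µM MG132 for full effect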
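Concentration-response series (up to 46 uM) were applied to TMD8 dual-reporter cells for 4 h at 37C with doxycycline. Green/red ratio, after filter-overlap correction, defined %Activity; red signal alone was normalised to basal cells and zero luminescence.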
SW480 rerep: DNA re-replication induction in SW480 cells. SW480 DNA re-replication, Hoechst DNA content imaging, 48 h. Potency, µM (top dose mostly 46.1 µM), inactives show top-dose re-replication activation, most hits filed as activators. hit rate 1.8% among 340,000; further: potency means the concentration at half of the fitted maximal effect; % of control where 0% means no effect; nearly all actives have a fitted effect of over 55% in size
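250 cells/well; 23 nL cpd via pin tool; 48 hr, 37 C, 5% CO2; Hoechst 40 min; imager read of total nuclear intensity, ex 405/em 500-530 nm.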
RORg inh: inhibitors of mouse ROR gamma transcriptional activity | P51450 | hit rate 5.4% among 310,000 | Drosophila S2 Gal4-RORgamma UAS-luciferase reporter, 20 h | Potency, µM (titrated, usually from 53.6 µM), without a hit: at the top dose activity change, negative = inhibition, usual class: inhibitors; further: potency means the concentration at half of the fitted maximal effect; on the % scale 0 is the no-effect control and ±100 the full control effect; nearly all actives have a fitted effect of over 60% in size
Target sequence (P51450 whole entry, looked up, the tested form may be a part): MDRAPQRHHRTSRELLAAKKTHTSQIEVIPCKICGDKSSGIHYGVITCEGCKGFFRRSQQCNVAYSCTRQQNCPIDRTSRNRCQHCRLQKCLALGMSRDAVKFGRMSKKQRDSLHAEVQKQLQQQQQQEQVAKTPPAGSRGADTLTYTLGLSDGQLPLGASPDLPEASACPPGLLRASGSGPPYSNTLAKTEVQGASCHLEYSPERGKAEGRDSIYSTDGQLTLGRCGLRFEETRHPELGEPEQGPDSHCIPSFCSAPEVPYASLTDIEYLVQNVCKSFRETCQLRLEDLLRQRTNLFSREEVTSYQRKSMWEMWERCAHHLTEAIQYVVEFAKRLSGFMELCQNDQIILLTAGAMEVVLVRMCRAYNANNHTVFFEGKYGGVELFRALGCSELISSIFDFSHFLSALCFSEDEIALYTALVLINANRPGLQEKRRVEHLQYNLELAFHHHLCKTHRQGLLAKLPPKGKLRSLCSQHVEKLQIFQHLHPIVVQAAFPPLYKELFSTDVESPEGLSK
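Stably transfected Drosophila Schneider cells are the test system, with ROR gamma fused to Gal4 and luciferase under UAS control; luminescence is read after 20 hr of 700 uM copper sulfate induction at ambient temperature.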
Giardia killer: kills Giardia lamblia; hit rate 0.15% among 340,000; activity change, % at 7.66 µM, hits read low; Giardia lamblia trophozoite viability; in the data active means activity change below about -80%; inconclusive means between about -30% and that limit;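 further: parasites exposed to compound for two days anaerobically before the ATP read; on the % scale 0 is the no-effect control and ±100 the full control effect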
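Anaerobic 48 hrs incubation at 37 deg C of 100 trophozoites/well with test compounds; ATPLite 1-Step luminescence, 15-30 min RT, reports cellular ATP as viability.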
VP16 counter: counter-screen for ROR gamma inhibitors: Gal4-VP16 reporter | Potency, µM (series often up to 53.6 µM), for the others: at the top dose activity, negative = inhibition, usual class: inhibitors | Drosophila S2 Gal4-VP16 UAS-luciferase, luminescence, 20 h | hit rate 3.5% among 310,000 | AID 2546;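 further: Gal4-VP16 expression switched on by copper sulfate through the metallothionein promoter; potency means the concentration at half of the fitted maximal effect; on the % scale 0 is the no-effect control and ±100 the full control effect; nearly all actives have a fitted effect of over 50% in size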
MCF10A rerep: DNA re-replication induction in MCF 10a cells; AID 624296; Potency, µM (top dose mostly 46.1 µM), for the others: at the highest dose activity, positive = re-replication, usual class: activators; MCF 10A DNA re-replication, Hoechst nuclear intensity, 48 h; hit rate 2.9% among 350,000; further: potency means the concentration at half of the fitted maximal effect; % of control where 0% means no effect; nearly all actives have a fitted effect of over 50% in size
* = called active by the depositor; i = inactive; ? = inconclusive; . = not tested or not shown; [ ] = dose if it differs, or a comment. A selection: hits, their analogues and other compounds. The true share with any hit is near 8.3%. Unless noted, the call rests on the fitted dose curve; in most records, active means well fitted curve in the direction sought with a large enough effect; inconclusive means small, poorly fitted or top-dose-only effect, or another doubt; inactive means no such curve, though single readings can be large; an effect the other way counts as inactive or inconclusive.

SMILES	Chronic BCR inh	SW480 rerep	RORg inh	Giardia killer	VP16 counter	MCF10A rerep
CCCCOC(=O)c1ccc(NC(=S)NC(=O)c2c(Cl)cnn2CC)cc1	?	4%[9.22 µM]	7.1µM*	4	18µM*	-6%
CC(=O)N(C)Cc1ccc(C(=O)CCl)cc1	?	?	24%	6	-1%	13µM*
CCSc1nc2cc(OC)c(OC)cc2c(=O)n1CCc1ccccc1	0%	-8%	-30%	4	-8%	21%
CC(=O)N1CCN(S(=O)(=O)c2cccc(C(=O)OCC(=O)N(CCC#N)c3ccc(F)cc3)c2)CC1	2%	-3%	.	12	.	-3%
CC(=O)c1c(C)[nH]c(C(=O)CSc2nnc(-c3cccs3)n2Cc2ccccc2)c1C	-5%	20%	1%	7	1%	21µM*
Cc1ccc(NCC(=O)N/N=C\c2ccc[nH]2)cc1	?	-4%	6.3µM*	-7	?	1%
COc1ccc(NC(=S)Nc2cccc(S(=O)(=O)N3CCCCC3)c2)cc1	-1%	15%	18µM*	-4	?	1%
CCOC(=O)c1ccccc1NC(=O)COC(=O)C(CC(C)C)NC(N)=O (centres undefined)	1%	1%	16%	-10	0%	0.92µM*
CCOc1ccc(/C=C/C(O)=C2/C(=O)N(C)C3(C)CC2c2ccccc2O3)cc1OC (centres undefined)	-30%	13µM*	?	4	5%[10 µM]	?
Cc1ccc(NC(=S)NC(NC(=O)C(C)(C)C)C(Cl)(Cl)Cl)c(C)c1 (centres undefined)	-11%	3%	13µM*	-18	-25%	3%
Nc1c(C(=O)Nc2cccc(C(=O)O)c2)sc2nc3c(cc12)CCCC3	?	?	2.8µM*	?	3.2µM*	?
O=C(CN1CCN(Cc2ccccc2)CC1)Nc1cccc(Br)c1	-14%	12%	9%	20	5%	23%
COc1ccc(Nc2nc(C)nc3c2nnn3Cc2ccccc2Cl)c(OC)c1	?	0%	3%[1.91 µM]	-16	-4%	3.3µM*
COCCn1c(=O)[nH]c(=O)c2c1nc(-c1ccc(-c3ccc(Cl)cc3[N+](=O)[O-])o1)n2Cc1ccccc1	0%	?	?	10	?	5.2µM*
Cn1ncc(Cl)c(Oc2ccc(C(C)(C)C)cc2)c1=O	8%	-1%	-16%	-16	35µM*	1%
Cc1cc(O)c(C(C)C)cc1N=Cc1cc([N+](=O)[O-])ccc1O	6%	10%	10µM*	14	?	?
CC(=O)NS(=O)(=O)c1ccc(NC(=O)c2cccc(OCc3c(C)noc3C)c2)cc1	0%	1%	.	-7	.	-4%
CC(C)[C@@H](CC(=O)N[C@@H]1CCCC[C@H]1C(=O)N[C@H](CC(=O)N[C@@H](CCC(=O)O)CC(=O)O)Cc1ccccc1)NC(=O)C[C@H](Cc1c[nH]c2ccccc12)NC(=O)[C@@H]1CCCC[C@H]1N	.	.	-5%	.	-4%	.
Cc1ccc(CC2S/C(=N/c3ccccn3)NC2=O)cc1 (centres undefined)	21%	0%	2.8µM*	-1	3.5µM*	13%
Cc1cccc(NC(=O)c2cc(NC(=O)c3ccco3)ccc2Cl)n1	23µM*	5%	39%	1	0%	1%
CCOc1ccc(CCNC(=O)COC(=O)c2ccc(C)c([N+](=O)[O-])c2)cc1OCC	-1%	-11%	2%	15	-6%	-1%
COc1ccc2c(c1)c(=O)oc1cc(OCC(=O)NC3CC3)ccc12	?	-8%	-23%	-25	-6%	-2%
N#CC1=C(N)Oc2cc(O)ccc2C1c1cccs1 (centres undefined)	-19%	-5%	?	12	7%	0%
COC(=O)c1ccc(N/N=C/c2cc([N+](=O)[O-])cc(OC)c2O)cc1	?	-14%	2%	1	0%	11%
CCc1nnc(NC(=O)COc2ccc3c(c2)OCO3)s1	-4%	-11%	-1%	-22	5%	7%
SMILES	Chronic BCR inh	SW480 rerep	RORg inh	Giardia killer	VP16 counter	MCF10A rerep
CCN1CCC(CN2CCNC2=S)CC1	.	16µM*	.	-1	.	-14%
Cc1nc(Nc2ccccc2O)c2oc3ccccc3c2n1	-1%	0%	-7%	-2	-8%	0%
O=C(Nc1ccc(NC(=O)c2ccccc2F)cn1)c1ccco1	?	-7%	14µM*	?	13µM*	10%
COc1ccc2nc(-c3ccccn3)[nH]c2c1	?	-18%	.	-5	.	2%
CCN(CC)CCn1c2ccccc2c2cnc(N)c(C#N)c21	?	?	0.18µM*	-5	-63%	?
S=C(Nc1ccc(Cl)cc1)NC1CC2CCC(C1)N2Cc1ccccc1 (centres undefined)	0%	14%	4µM*	2	?	?
Cc1ccc(C(=O)COC(=O)c2ccc(O)cc2)cc1	?	8%	?	-14	11µM*	-14%
Cn1c(Nc2ccccc2)nc2ccccc21	0%	-5%	.	5	.	0%
Cc1noc(NS(=O)(=O)c2ccc(NC(=O)CSc3nc4c(cc3C#N)CCCC4)cc2)c1C	?	2%	6%	-22	8%	23µM*
COc1ccc(-n2c(Cc3ccccc3)nnc2SCc2ccc([N+](=O)[O-])cc2)cc1	-19%	-1%	43%	-29	-8%	-5%
CC(C)CCOc1ccc(/C=N/N2C(=O)CSC2=S)cc1	0%	14%	4.5µM*	10	?	?
O=C(NCCCNC(=O)c1ccccc1Br)c1ccccc1Br	1%	-7%	-1%	-30	7%	7%
Cc1ccc(-c2c[nH]c(=S)n2-c2ccccc2)cc1	-16%	i[1.84 µM]	1.3µM*	22	5µM*	-5%
O=[N+]([O-])c1cc([N+](=O)[O-])c(Oc2c(F)cc(F)cc2F)cc1NN1CCCCC1	?	-3%	-12%	0	4%	-17%
CCCOc1ccccc1/C=C1\SC(N)=NC1=O	?	0%	-8%	4	4%	1%
Cc1c(CCCl)c(Cl)n2c(nc3ccccc32)c1C#N	.	?	.	13	.	2.9µM*
O=C(Nc1nnc(-c2ccccc2Cl)o1)c1cccnc1	?	?	0.89µM*	8	1.3µM*	20%
CCCCOC(=O)c1ccc(NC(=S)NC(=O)c2ccco2)cc1	?	?	11µM*	-4	?	80%
CC(=O)N(C1=C(N2CCOCC2)C(=O)c2ccccc2C1=O)c1ccc(C(=O)O)cc1	?	4.1µM*	?	10	11µM*	?
CCN(CC(=O)Nc1ccc(C)c(S(=O)(=O)N2CCOCC2)c1)Cc1ccccc1	-2%	7%	.	10	.	26%
OCCNCc1cc(Br)ccc1OCc1ccccc1	-4%	-6%	5%	10	3%	21%
O=C(NCc1ccccc1)C(=O)NCC1COc2ccccc2O1 (centres undefined)	?	?	-10%	-1	8%	12µM*
Cc1cc(=S)nc(-c2ccccn2)[nH]1	?	?	0.79µM*	?	?	9%

Compound activity: PubChem BioAssay, National Center for Advancing Translational Sciences (NCATS)
